Hits are enriched below; roughly 2.8% of the tested compounds scored in any of these assays.
Pol kappa inh-1: qHTS for Inhibitors of Polymerase Kappa. AID 588579, 2011. Potency, µM (series often up to 107 µM), inactives show top-dose activity, negative = inhibition, actives largely listed as inhibitors. purified Pol kappa, fluorescent DNA synthesis assay, 10 min. 0.53% of 400,000 active. DNA polymerase kappa (Homo sapiens), Q9UBT6; note: potency is the fitted concentration of half-maximal effect; % is set by controls: 0 for no effect and ±100 for the full control effect
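10 nM Pol kappa was preincubated with compounds for 15 min at room temperature. Reaction started with 50 nM (final) substrate. Fluorescence read kinetically at 0 and 10 min.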
WRN helicase inh-1: qHTS for Inhibitors of WRN Helicase; AID 651768, 2012; WRN helicase unwinding, fluorescent forked duplex, kinetic; 0.46% of 360,000 active; Potency, µM (series often up to 114 µM), for the others: at the top dose activity change, negative = inhibition, actives largely listed as inhibitors; Bifunctional 3'-5' exonuclease/ATP-dependent helicase WRN (Homo sapiens), Q14191; note: potency is the fitted concentration of half-maximal effect; % is set by controls: 0 for no effect and ±100 for the full control effect; nearly all actives have a fitted effect of over 55% in size
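Kinetic fluorescence helicase assay: unwinding of a quenched forked DNA duplex (100 nM final) with 2 mM ATP final raises red fluorescence (525/598 nm). Compounds sat 15 min at room temperature with 20 nM WRN beforehand.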
PI5P4K alpha inh: qHTS for Inhibitors of phosphatidylinositol 5-phosphate 4-kinase (PI5P4K); PI5P4Kalpha enzyme, ADP-Glo luminescence, 60 min; active compounds read low; Phosphatidylinositol 5-phosphate 4-kinase type-2 alpha (Homo sapiens), P48426; AID 652105, 2013; 1.2% of 330,000 active; max response, %; active = max response of -50% or lower; inconclusive = between -30% and -50%; inactive = -30% or higher; note: value at the top dose of about 77 µM; % is set by controls: 0 for no effect and ±100 for the full control effect
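ADP-Glo luminescence end-point read after a 60 min room-temperature kinase reaction of PI5P4Kalpha plus substrate, initiated with ATP at 5 microM final. Buffer: 0.038 M HEPES pH 7.4, EGTA, 0.1% CHAPS, 5% DMSO.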
POLI inh: qHTS for Inhibitors of Polymerase Iota; Pol iota fluorescent replication assay, 10 min; 1% of 390,000 active; AID 588590, 2011; DNA polymerase iota (Homo sapiens), Q9UNA4; Potency, µM (doses to about 115 µM), for the others: top-dose activity, negative = inhibition, actives largely listed as inhibitors; note: potency is the fitted concentration of half-maximal effect
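Pol iota at 10 nM preincubated 15 min with compounds at room temperature; reaction started with fluorescent substrate, 50 nM final. Fluorescence read kinetically at 0 and 10 min; buffer-only wells as negative control.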
Pol eta inh-1: qHTS for Inhibitors of Polymerase Eta; recombinant Pol eta, fluorescent DNA replication assay; 1.2% of 390,000 active; Potency, µM (top dose mostly 114 µM), without a hit: at the top dose activity change, negative = inhibition, hits mostly inhibitors; AID 588591, 2011; DNA polymerase eta (Homo sapiens), Q9Y253; note: potency is the fitted concentration of half-maximal effect; % is set by controls: 0 for no effect and ±100 for the full control effect
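Pol eta (10 nM) was preincubated with compounds for 15 min at room temperature, after which fluorescent replication substrate (50 nM final) was added to start the reaction. Fluorescence was read kinetically at 0 and 10 min.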
Pol beta inh: qHTS Assay for Inhibitors of DNA Polymerase Beta | Pol beta primer extension/strand displacement, fluorescence kinetic | Potency, µM (top dose mostly 114 µM), for the others: top-dose activity change, negative = inhibition, most hits filed as inhibitors | 1.3% of 340,000 active | AID 485314, 2010; note: potency is the fitted concentration of half-maximal effect; % is set by controls: 0 for no effect and ±100 for the full control effect
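Reaction started by 50 nM substrate onto compound-treated Pol beta (10 nM, 15 min preincubation, room temperature); plates read at 0 min and 10 min. Normalized concentration-effect data fitted by four-parameter Hill equation.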
PGK validate: qHTS for inhibitors of Phosphogylcerate Kinase: Hit Validation Screen | shares compounds with Pol kappa inh-1 | TbPGK coupled GAPDH assay, Kinase-Glo luminescence | Potency, µM (top dose mostly 57.5 µM), for inactives: at the top dose activity change, negative = inhibition, usual class: inhibitors | 79% of 500 active | AID 686980, 2013; note: potency is the fitted concentration of half-maximal effect; % is set by controls: 0 for no effect and ±100 for the full control effect; nearly all actives have a fitted effect of over 65% in size
Pol iota confirm: qHTS for Inhibitors of Polymerase Iota: Confirmatory Assay for Cherry-picked Compounds; shares compounds with Pol kappa inh-1; Pol iota primer extension, TAMRA/BHQ fluorescence; Potency, µM, actives largely listed as inhibitors; 77% of 1,500 active; note: potency is the fitted concentration of half-maximal effect
Pol kappa inh-2: qHTS for Inhibitors of Polymerase Kappa: Confirmatory Assay for Cherry-picked Compounds; shares compounds with Pol eta inh-1; purified Pol-kappa, fluorescent strand-displacement substrate; Potency, µM, actives largely listed as inhibitors; 76% of 920 active; AID 720501, 2013; note: potency is the fitted concentration of half-maximal effect
Pol eta inh-2: qHTS for Inhibitors of Polymerase Eta: Confirmatory Assay for Cherry-picked Compounds | Potency, µM, most hits filed as inhibitors | 64% of 2,600 active | shares compounds with Pol eta inh-1 | Pol eta primer extension, TAMRA/BHQ fluorescence, 10 min | AID 720502, 2013; note: potency is the fitted concentration of half-maximal effect
WRN helicase inh-2: qHTS for Inhibitors of WRN Helicase: Confirmatory Assay for Cherry-picked Compounds. WRN helicase DNA unwinding, fluorescence kinetic. AID 720497, 2013. 63% of 610 active. Potency, µM (doses to about 57.1 µM), inactives show top-dose activity, negative = inhibition, actives largely listed as inhibitors. shares compounds with WRN helicase inh-1; note: potency is the fitted concentration of half-maximal effect; nearly all actives have a fitted effect of over 65% in size
TO DNA binding: qHTS for Inhibitors of WRN Helicase: Thiazole Orange DNA Binding Counterscreen | shares compounds with WRN helicase inh-1 | thiazole orange DNA binding displacement, fluorescence | Potency, µM (top dose mostly 57.1 µM), without a hit: at the top dose activity change, negative = inhibition, most hits filed as inhibitors | 10% of 610 active | AID 720499, 2013;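 note: drop in dye fluorescence marks compound binding to DNA; potency is the fitted concentration of half-maximal effect; % is set by controls: 0 for no effect and ±100 for the full control effect; nearly all actives have a fitted effect of over 60% in size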
BLM helicase inh: qHTS for Inhibitors of WRN Helicase: BLM Helicase Counterscreen for WRN Inhibitors | shares compounds with WRN helicase inh-1 | Potency, µM (highest dose often 57.1 µM), for inactives: at the highest dose activity change, negative = inhibition, most hits filed as inhibitors | Recombinant BLM helicase DNA unwinding, red fluorescence | 60% of 610 active; note: potency is the fitted concentration of half-maximal effect; nearly all actives have a fitted effect of over 60% in size
Active calls of the source: *; ? = inconclusive; / = no result given; [ ] = remark or other dose. Unless noted, calls come from the whole dose curve; as a rule, active = well fitted curve in the direction sought with a large enough effect; inconclusive = small, poorly fitted or top-dose-only effect, or another doubt; inactive = no such curve, though single readings can be large; an effect the other way counts as inactive or inconclusive.

SMILES | Pol kappa inh-1 | WRN helicase inh-1 | PI5P4K alpha inh | POLI inh | Pol eta inh-1 | Pol beta inh | Pol iota confirm | Pol eta inh-2 | others
Cc1cccc(-c2[nH]c(C(C)(C)C)nc2-c2ccc3nccnc3c2)n1 | 1.8%[60.1 µM] | / | / | / | / | / | / | /
N#C/C(=C\c1ccc(-c2ccc(C(=O)O)cc2)o1)C(=O)Nc1ccc(F)cc1 | 56.2µM* | 56.2µM* | -29.3 | 10µM* | 5.62µM* | ? | 26.7* | 26.9*
CN(C)c1ncc(C2=C(Cl)C(=O)C(N3CCCC3)=C(Cl)C2=O)s1 | 28.2µM* | 9.47µM* | / | 7.94µM* | 20µM* | / | 37.7* | 33.8* | WRN helicase inh-2=?;TO DNA binding=?;BLM helicase inh=7.64µM*
COc1cc2c(NC3CCN(C)CC3)nc(N3CCCN(C)CC3)nc2cc1OCc1ccccc1 | -7.2% | / | / | -1.2% | / | / | / | /
CCCc1oc(C(=O)O)cc1CN1CCOCC1 | -3.3% | 0.0%[57.1 µM] | / | -7.3% | -12.5% | 8.5% | / | /
CC(C)(C)n1ncc2c(=O)n(Cc3ccc(Cl)cc3F)cnc21 | -9.1% | / | / | -13.6% | / | / | / | /
O=C(COc1ccc(/C=N/NC(=O)c2ccccc2O)cc1)Nc1ccc([N+](=O)[O-])cc1 | 9.0% | 16.8µM* | 0.3 | ? | ? | -10.8% | 33.6* | 60.1* | WRN helicase inh-2=10.8µM*;TO DNA binding=?;BLM helicase inh=4.82µM*
O=c1ccc2c(ccc3ncccc32)o1 | / | 6.1% | -4.4 | / | -17.4% | / | / | /
COc1ccc(-c2onc3ccc(Br)cc23)cc1 | -20.0% | -35.7%[57.1 µM] | 1.7 | 22.0% | -9.0% | -0.5% | / | /
CCOc1cc(/C=C2/NC(=S)NC2=O)ccc1OCc1ccc([N+](=O)[O-])cc1 | -4.2% | -27.7%[57.1 µM] | -17.1 | ? | ? | ? | ? | /
Cc1ccccc1N=Cc1cc2c(cc1O)OC(N)=C(C#N)C2c1ccccc1 (stereo not drawn) | ? | ? | ? | -17.0% | ? | 30.6% | / | / | WRN helicase inh-2=?;TO DNA binding=20.5%;BLM helicase inh=?
O=C(O)c1ccc2c(c1)C(=O)/C(=C\c1ccco1)C2=O | 8.91µM* | 25.1µM* | -61.0* | 6.31µM* | 3.55µM* | 2.24µM* | 29.9* | 8.49* | Pol kappa inh-2=2.67*;WRN helicase inh-2=?;TO DNA binding=21.5µM*;BLM helicase inh=-9.8%
O=C(CCN1CCCCC1)c1ccc2c(c1)OCCO2 | 2.7% | -11.3% | / | ? | -5.2% | 37.6% | / | /
O=C1NN(c2ccccc2)C(=O)/C1=C/c1ccc(-c2ccc(Cl)c(C(=O)O)c2)o1 | ? | 35.5µM* | -15.7 | ? | 7.08µM* | 12.6µM* | 42.3* | 30.1* | WRN helicase inh-2=19.2µM*;TO DNA binding=-18.5%;BLM helicase inh=?
Cc1ccc(-c2nc3c(c(SCC(=O)Nc4cccc(C(=O)O)c4)n2)Cc2cccc(C)c2O3)cc1 | ? | / | / | ? | / | 1.78µM* | 8.44* | 84.9* | Pol kappa inh-2=3.77*;WRN helicase inh-2=2.15µM*;TO DNA binding=2.71µM*;BLM helicase inh=0.857µM*
COc1nc(Cl)cn(-c2ccc(C)cc2)c1=O | -5.9% | -0.6% | 2.7 | 12.0% | -19.4% | 0.5% | / | /
Cc1ccc(C(=O)Nc2ccc(-c3nc4ccccc4[nH]3)cc2)cc1Br | / | / | / | / | / | / | 67* | ?
CCOC(=O)c1ccc(NC(=O)CCC(=O)N2Cc3ccccc3Oc3ncccc32)cc1 | -8.0% | / | / | 18.9% | -5.8% | -7.5% | / | /
CN(C)c1ncc2nc(-c3ccccc3)c(=O)n(C)c2n1 | 3.3%[60.1 µM] | / | / | / | / | / | / | /
Cc1cc(C)n2nc(-c3ccccc3)c(-c3ccccc3)c2n1 | -1.3% | -0.3% | 1.7 | 32.3% | -14.5% | ? | / | /
c1cnc(N2CCN(c3ncc4c(n3)CCNC4)CC2)nc1 | -29.8% | / | / | ? | 17.8µM* | 44.7µM* | 16.8* | 23.9* | Pol kappa inh-2=2.99*;WRN helicase inh-2=21.5µM*;TO DNA binding=?;BLM helicase inh=?
